{"source": "PubChem BioAssay (NCATS)", "note": "Records with an inconclusive call do not appear. The source made the active and inactive calls. Calls follow the shape of the dose curve; as a rule, active = well fitted cell-killing curve with a large enough effect; inconclusive = small, poorly fitted or top-dose-only effect, or effect the other way; inactive = no such curve, though single readings can be large or run the other way. Potency is read from the fitted curve at half-maximal effect."}
{"assay": "Quantitative High-Throughput drug screen in 47 multiple myeloma cell lines against the NCATS MIPE library collection: RPMI8226_ATCC cell viability assay (AID 1919871); also: nearly all actives have a fitted effect of over 30% in size", "conditions": "RPMI8226 myeloma viability, CellTiter-Glo ATP luminescence, 48 h; series mostly up to 45.8 µM; viability (% of control): at the top concentration", "description": "PI: Beverly A. Mock Ph.D.\nLaboratory of Cancer Biology and Genetics,\nCenter for Cancer Research, National Cancer Institute,\nNational Institute of Health, Bethesda, Maryland\nDrug resistance and disease progression are common in multiple myeloma (MM) patients, underscoring the need for new therapeutic combinations. […] We hypothesized that effective combinations would reduce MYC expression and enhance p16 activity. […] These preclinical data identify potentially useful drug combinations for evaluation in drug-resistant MM and reveal potential mechanisms of combined drug sensitivity.\nDescribed herein is the primary MIPE qHTS used to cherrypick compounds. Validated compounds were then further tested for potential synergistic activiy.\n[1] Peat TJ, Gaikwad SM, Dubois W, Gyabaah-Kessie N, Zhang S, Gorjifard S, Phyo Z, Andres M, Hughitt VK, Simpson RM, Miller MA, Girvin AT, Taylor A, Williams D, D'Antonio N, Zhang Y, Rajagopalan A, Flietner E, Wilson K, Zhang X, Shinn P, Klumpp-Thomas C, McKnight C, Itkin Z, Chen L, Kazandijian D, Zhang J, Michalowski AM, Simmons JK, Keats J, Thomas CJ, Mock BA. Drug combinations identified by high-throughput screening promote cell cycle transition and upregulate Smad pathways in myeloma. Cancer Lett. 2023 Aug 1;568:216284. doi: 10.1016/j.canlet.2023.216284. Epub 2023 Jun 24. PMID: 37356470; PMCID: PMC10408729.\nSEQUENCE No. (e.g., 1, 2, 3, etc.); […] (e.g., Cells, Incubation, Reagent, etc.); VALUE and DESCRIPTION.\n1; Cells; 5 uL; white, solid bottom 1536-well Greiner assay plate.\n2; Compounds; 23 nL; Kalypsis pin tool (Wako USA) equipped with a 1536-well pin head to transfer to the assay plates.\n3; Incubation; 48 hours; 37C incubation.\n4; Reagent;5uL; CellTiter Glo (Promega).\n5; Detector; 425V; Luminescence; Viewlux PerkinElmer.\nNOTES (numbers refer to Sequence numbers above)\n1. The cell-based screening methods employed in this study were like those previously published. Briefly, the corresponding myeloma cell lines were screened in 1,536-well plates with 500 cells, 5-uL per well for inhibition of cell viability (assessed by measuring ATP levels with CellTiterGlo).\n2. NCATS MIPE 4.0 library of approved and investigational drugs were added using the Kalypsis pin tool. Wells treated with DMSO only for 100% viability and media only for 0% viability were used as controls.\n3. The assay plates were covered and incubated for 48 hours in a 37C, 5% CO2 incubator with controlled humidity.\n4. After 48 hours, CellTilter-GloTM luminescent substrate mix (Promega) reagent was added to the assay plate and plates we incubated for 5 min at room temperature.\n5. Signal was measured as median relative luminescence units on a ViewLux (PerkinElmer) multiplate reader.\n[1] Heske CM, Davis MI, Baumgart JT, Wilson K, Gormally MV, Chen L, Zhang X, Ceribelli M, Duveau DY, Guha R, Ferrer M, Arnaldez FI, Ji J, Tran HL, Zhang Y, Mendoza A, Helman LJ, Thomas CJ. Matrix Screen Identifies Synergistic Combination of PARP Inhibitors and Nicotinamide Phosphoribosyltransferase (NAMPT) Inhibitors in Ewing Sarcoma. Clin Cancer Res. 2017 Dec 1;23(23):7301-7311. doi: 10.1158/1078-0432.CCR-17-1121. Epub 2017 Sep 12. PMID: 28899971; PMCID: PMC6636827."}
{"smiles": "COc1ccccc1-c1cccc(-c2c(O)c3cc(C#N)c(Cl)cc3[nH]c2=O)c1", "viability (% of control)": "100% [at 92.2 µM] (inactive)"}
{"smiles": "OCCn1cc(-c2cnc3nnn(Cc4ccc5ncccc5c4)c3n2)cn1", "viability (% of control)": "118% (inactive)"}
{"smiles": "NCCc1ccc(O)c(O)c1", "Potency": "18.7 µM (active)"}
{"smiles": "Nc1nccc(-c2ccc3noc(-c4ccc(Cl)cc4)c3c2)n1", "viability (% of control)": "109% (inactive)"}
{"smiles": "COc1ccc([C@@H]2CC(=O)c3c(O)cc(O[C@@H]4O[C@H](CO[C@@H]5O[C@@H](C)[C@H](O)[C@@H](O)[C@@H]5O)[C@@H](O)[C@H](O)[C@@H]4O)cc3O2)cc1O", "Potency": "inactive"}
{"smiles": "Nc1nc2c(ncn2COCCO)c(=O)[nH]1", "viability (% of control)": "118% (inactive)"}
{"smiles": "Cc1cccc(-c2nn(C(=S)Nc3ccccc3)cc2-c2ccnc3ccccc23)n1", "viability (% of control)": "92.7% (inactive)"}
{"smiles": "O=c1n(CCCN2CCN(c3cccc(Cl)c3)CC2)nc2ccccn12", "viability (% of control)": "114% (inactive)"}
{"smiles": "O=C(C=Cc1ccc(/C=C/C(=O)Nc2ccc(C3=NCCN3)cc2)cc1)Nc1ccc(C2=NCCN2)cc1", "viability (% of control)": "116% (inactive)"}
{"smiles": "CS(=O)(=O)c1ccc(C(=O)Nc2ccc(Cl)c(-c3ccccn3)c2)c(Cl)c1", "viability (% of control)": "105% (inactive)"}
{"smiles": "CNC(=O)c1ccc(N2C(=S)N(c3ccc(C#N)c(C(F)(F)F)c3)C(=O)C2(C)C)cc1F", "viability (% of control)": "120% (inactive)"}
{"smiles": "Cc1c(CN2CCN(C(=O)C(C)C)CC2)sc2c(N3CCOCC3)nc(-c3cnc(N)nc3)nc12", "Potency": "0.0296 µM (active)"}
{"smiles": "COc1ccc(CC2=NN3C([C@@H](CCc4ccccc4)[C@@H](C)O)=NC(C)C3C(=O)N2)cc1OC", "note": "(stereo not given in full)", "viability (% of control)": "107% (inactive)"}
{"smiles": "OC[C@H](Cc1ccccc1)Nc1nc(Oc2ccc3c(c2)CCC3)nc2c1ncn2Cc1ccc(-c2ccccc2)cc1", "viability (% of control)": "76.4% (inactive)"}
{"smiles": "CC(C)OC(=O)C1=CN(C(=O)c2ccc(F)c(F)c2)CC(C)(C)c2c1[nH]c1ccccc21", "viability (% of control)": "95.8% (inactive)"}
{"smiles": "Cc1cc2c(C(C)C)c(O)c(O)c(C=O)c2c(O)c1-c1c(C)cc2c(C(C)C)c(O)c(O)c(C=O)c2c1O", "Potency": "20.9 µM (active)"}
{"smiles": "COc1cc(Oc2ccnc3cc(OC)c(OC)cc23)ccc1NC(=O)NC(C)c1nccs1", "note": "(stereo not given)", "Potency": "16.6 µM (active)"}
{"smiles": "Cc1cn[nH]c1", "Potency": "0.118 µM (active)"}
{"smiles": "N#CC[C@H](C1CCCC1)n1cc(-c2ncnc3[nH]ccc23)cn1", "viability (% of control)": "100% (inactive)"}
{"smiles": "Cc1ccccc1C(OCCN(C)C)c1ccccc1", "note": "(stereo not given)", "viability (% of control)": "96.1% (inactive)"}
{"smiles": "Cn1c(=O)c(F)c(Nc2ccc(I)cc2F)c2c(=O)n(C[C@@H](O)CO)cnc21", "viability (% of control)": "94.8% (inactive)"}
{"smiles": "COc1ccc(CCN2CCN(CCCc3ccccc3)CC2)cc1OC", "viability (% of control)": "121% (inactive)"}
{"smiles": "CCCn1c(=O)c2[nH]c(C34CC5CC3C[C@@H](C5)C4)nc2n(CCC)c1=O", "Potency": "8.33 µM (active)"}
{"smiles": "CCn1cc(C(=O)O)c(=O)c2cc(F)c(N3CCNC(C)C3)c(F)c21", "note": "(stereo not given)", "viability (% of control)": "115% (inactive)"}
{"smiles": "COc1ccc(-c2c(-c3ccc(O)cc3O)n[nH]c2C)cc1", "viability (% of control)": "84.9% [at 92.2 µM] (inactive)"}
{"smiles": "Fc1ccc(Cl)cc1-c1nc(Nc2ccncc2)c2nccnc2n1", "viability (% of control)": "109% (inactive)"}
{"smiles": "OC(CN1CCC(Cc2ccc(F)cc2)CC1)c1ccc(Cl)cc1", "note": "(stereo not given)", "viability (% of control)": "102% (inactive)"}
{"smiles": "Cn1cnc2c(F)c(Nc3ccc(Br)cc3Cl)c(C(=O)NOCCO)cc21", "Potency": "0.935 µM (active)"}
{"smiles": "NNCCc1ccccc1", "viability (% of control)": "108% (inactive)"}
{"smiles": "CCOc1ccc(Cc2cc([C@@H]3O[C@H](CO)[C@@H](O)[C@H](O)[C@@H]3O)ccc2Cl)cc1", "viability (% of control)": "98.5% (inactive)"}
{"smiles": "Nc1nc2[nH]cc(CCc3ccc(C(=O)N[C@@H](CCC(=O)O)C(=O)O)cc3)c2c(=O)[nH]1", "Potency": "0.264 µM (active)"}
{"smiles": "N#Cc1ccc(C(c2ccc(C#N)cc2)n2cncn2)cc1", "Potency": "5.9 µM (active)"}
{"smiles": "CCc1cc(Nc2nccc(-c3c(-c4ccc(OC)c(C(=O)Nc5c(F)cccc5F)c4)nc4ccccn34)n2)c(OC)cc1N1CCC(N2CCN(S(C)(=O)=O)CC2)CC1", "Potency": "20.9 µM (active)"}
{"smiles": "COc1c(Cl)cc2c([nH]c3cnccc32)c1NC(=O)c1cccnc1C", "viability (% of control)": "110% (inactive)"}
{"smiles": "COc1ccc(-c2oc3cc(OC)ccc3c2C(=O)c2ccc(C#N)cc2)cc1", "viability (% of control)": "116% (inactive)"}
{"smiles": "COc1ccc(COc2cc3oc(=O)c4cc(C(C)O)ccc4c3cc2OC)cc1", "note": "(stereo not given)", "Potency": "20.9 µM (active)"}
{"smiles": "NC(=O)c1cnccn1", "viability (% of control)": "140% (inactive)"}
{"smiles": "CNCc1ccc(-c2[nH]c3cc(F)cc4c3c2CCNC4=O)cc1", "viability (% of control)": "123% (inactive)"}
{"smiles": "O=NN(CCCl)C(=O)NCCCl", "viability (% of control)": "121% (inactive)"}
{"smiles": "O=c1[nH]cnc2[nH]ncc12", "viability (% of control)": "110% (inactive)"}
